# Experimental data as given in PubChem BioAssay (Tox21).
# Several values for one entry are separate records, joined by “and”; a condition that tells them apart may be missing. Equal entries are not always repeated. Records with an inconclusive call do not appear. Activity calls are given as the source filed them. Unless noted, calls come from the whole dose curve.
# Target: Estrogen receptor (Homo sapiens) (UniProt P03372)
# Assay: qHTS assay to identify small molecule agonists of the estrogen receptor alpha (ER-alpha) signaling pathway using the BG1 cell line (AID 743079; active = well fitted activation curve with a large enough effect in the repeat runs; note: nearly all actives have a fitted effect of over 20% in size)
# Details: BG1Luc4E2 cells, ERE-luciferase agonist, 22 h; series mostly up to 70.3 µM; activation: at the top concentration
# % is set by controls: 0 for no effect and ±100 for the full control effect; potency is the fitted concentration of half-maximal effect.
# Estrogen receptor (Homo sapiens), sequence (P03372 whole entry, looked up): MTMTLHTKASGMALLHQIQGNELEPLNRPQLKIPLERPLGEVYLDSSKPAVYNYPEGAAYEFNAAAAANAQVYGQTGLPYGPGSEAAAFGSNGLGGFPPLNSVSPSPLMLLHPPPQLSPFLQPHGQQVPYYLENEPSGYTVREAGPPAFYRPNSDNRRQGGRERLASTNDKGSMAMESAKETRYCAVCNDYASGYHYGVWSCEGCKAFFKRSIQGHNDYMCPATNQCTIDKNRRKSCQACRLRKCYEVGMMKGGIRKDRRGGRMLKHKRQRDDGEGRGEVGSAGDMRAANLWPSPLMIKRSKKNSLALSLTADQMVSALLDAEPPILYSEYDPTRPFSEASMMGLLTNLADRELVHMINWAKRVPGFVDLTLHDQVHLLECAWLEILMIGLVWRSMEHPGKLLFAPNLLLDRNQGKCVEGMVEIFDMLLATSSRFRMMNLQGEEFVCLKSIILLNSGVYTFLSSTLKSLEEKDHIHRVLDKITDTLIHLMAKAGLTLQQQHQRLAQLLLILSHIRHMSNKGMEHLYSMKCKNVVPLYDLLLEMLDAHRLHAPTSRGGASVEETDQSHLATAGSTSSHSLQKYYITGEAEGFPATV
Structure (SMILES),activation,Potency
COC(=O)c1cc(Cl)ccc1[N+](=O)[O-],-9.82% (inactive),
CC1=CC(=C(c2ccc(N)cc2)c2ccc(N)cc2)C=CC1=N,1.34% [at 8.47 µM] (inactive),
c1ccc(CCNc2nc(-c3ccccc3)cs2)cc1,,0.944 µM (active)
Cc1c(Cl)cccc1Nc1ccccc1C(=O)O,-5.44% (inactive),
Cc1ccc(NC(=O)c2ccc(CN3CCN(C)CC3)cc2)cc1Nc1nccc(-c2cccnc2)n1,-37.1% (inactive),
O=c1c2ccccc2oc2ccccc12,,48.6 µM (active)
Cc1ccc2ccccc2c1[N+](=O)[O-],-6.7% (inactive),
CCCCCCCCS,0.821% [at 95 µM] (inactive),
Cc1cc(C)n(CO)n1,-9.17% (inactive),
Oc1ccc(CCNCCCCCCNCCc2ccccc2)cc1O,-11.2% (inactive),

# Tested on: not listed separately
# Assay: qHTS assay to identify small molecule antagonists of the estrogen receptor alpha (ER-alpha) signaling pathway using the BG1 cell line (AID 743080);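 note: BG1 cells stimulated with 17beta-estradiol alongside compound; nearly all actives have a fitted effect of over 25% in size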
# Details: BG1Luc4E2 ERE-luciferase antagonist mode, luminescence; series mostly up to 70.3 µM; activity change, negative = inhibition: at the top concentration
# Summary of the method: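 Readout is ONE-Glo luminescence, taken 30 min at room temperature after reagent addition, preceded by a CellTiter-Fluor viability read; BG1-Luc-4E2 cells had received compound and 17beta-estradiol for 21.5 h at 37 C.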
Structure (SMILES),"activity change, negative = inhibition",Potency
COC(=O)c1cc(Cl)ccc1[N+](=O)[O-],3.45% (inactive),
CC1=CC(=C(c2ccc(N)cc2)c2ccc(N)cc2)C=CC1=N,-25% [at 8.47 µM] (inactive),
Cc1c(Cl)cccc1Nc1ccccc1C(=O)O,0.567% (inactive),
Cc1nc2sccn2c(=O)c1CCN1CCC(=C(c2ccc(F)cc2)c2ccc(F)cc2)CC1,,29.8 µM (active)
Cc1ccc2ccccc2c1[N+](=O)[O-],3% (inactive),
CC(C)C[C@H](NC(=O)[C@H](Cc1ccccc1)NC(=O)c1cnccn1)B(O)O,,66.8 nM (active) and 53.1 nM (active)
CCCCCCCCS,3.1% [at 95 µM] (inactive),
Cc1cc(C)n(CO)n1,4.87% (inactive),
Oc1ccc(CCNCCCCCCNCCc2ccccc2)cc1O,-0.181% (inactive),
